Inconclusive results are not listed. Entries that show only a call come without a potency. Activity calls are given as the source filed them. Calls come from the whole dose curve; as a rule, active = well fitted inhibition curve with a large enough effect; inconclusive = small, poorly fitted or top-dose-only effect; inactive = no such curve, though single readings can be large or run the other way. Where a SMILES comes first, the peptide text is derived from it. The star is where a group is joined. AFC = O=c1cc(C(F)(F)F)c2ccc(N*)cc2o1

Data on 39 molecules can be found in PubChem BioAssay (NCATS).

The assay has as its system Zika virus NS2B-NS3 protease (unlinked complex). The experiment in a line: Primary screen GU Rhodamine qHTS for Zika virus inhibitors: Unlinked NS2B-NS3 protease assay (AID 1347159). Note: nearly all actives have a fitted effect of over 60% in size. The conditions noted are these: Recombinant ZIKV NS2B-NS3 protease, Rhodamine110 substrate fluorescence; series mostly up to 107 µM. Summed up: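 Percent inhibition came from the 15-min rise in Rhodamine110 fluorescence (1.5 microM substrate, ~15% conversion), normalized to no-inhibitor and no-enzyme wells and Hill-fitted. Unlinked protease, 25 nM, pH 8.0 Tris buffer; compounds up to 114 microM, 15-min preincubation.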
Turning to `CC(=O)O[C@H]1CC[C@@]2(CI)C(=CC[C@@H]3[C@@H]2CC[C@]2(C)[C@@H]([C@H](C)CCCC(C)C)CC[C@@H]32)C1`, the activity change, negative = inhibition is 13.5% [at 19.1 µM] (inactive).
As to `CC1(C)CC[C@]2(C(=O)O[C@@H]3O[C@H](CO)[C@@H](O)[C@H](O)[C@H]3O)CC[C@]3(C)C(=CCC4[C@@]5(C)C[C@@H](O)[C@H](O)C(CO)(CO)C5CC[C@]43C)C2[C@@H]1O` (some centres undefined), the Potency result was “inactive”.
Same read-out and setting: for `O=c1c2cccnc2n(-c2cccc([N+](=O)[O-])c2)c(=O)n1Cc1ccncc1` the value was “inactive”.
Turning to `C=CC(C)(O)CC/C=C(/C)C(=O)OC1C(OC2OCC(OC3OC(CO)C(O)C(O)C3O)C(OC3OCC(O)C(OC4OC(C)C(O)C(O)C4O)C3O)C2O)COC(OC(=O)C23CCC(C)(C)CC2C2=CCC4C5(C)CCC(OC6OC(CO)C(OC7OC(CO)C(O)C(OC8OCC(O)C(O)C8O)C7O)C(O)C6O)C(C)(C)C5CCC4(C)C2(C)CC3O)C1O` (centres undefined), the activity change, negative = inhibition is 23.5% [at 19.1 µM] (inactive).
Turning to `CC1(C)NC2N(C1=O)c1ccccc1C2(O)CC(C(=O)O)n1cnc2ccccc2c1=O` (centres undefined), the Potency entry was “inactive”.
On the same count and under the same terms, for `CC(C)(O)C1CCC2(C)C3C(O)C4C(C13)C42CO` (centres undefined) the value was “inactive”; for `CC(=O)N[C@@H](CC(C)C)C(=O)N[C@@H](CCC(=O)O)C(=O)N[C@@H](CCC(=O)O)C(=O)N[C@@H](CC(=O)O)C(=O)Nc1ccc2c(C(F)(F)F)cc(=O)oc2c1` (Ac-LEED-{AFC}), “inactive”; for `COc1cc(C)c(C(=O)O[C@H]2[C@@H](O)[C@H](n3ccc(=O)[nH]c3=O)O[C@@H]2CO)c(OC)c1`, “inactive”.
The same measure, in the same setting: for `CC(C)N(C[C@H]1O[C@@H](n2cnc3c(N)ncnc32)[C@H](O)[C@@H]1O)C1CC(CCc2nc3ccc(C(C)(C)C)cc3[nH]2)C1` (some centres undefined) the value was “inactive”.
For the molecule `COc1cc(N2CCC(N(C)C)CC2)ccc1Nc1ncc(Cl)c(Nc2ccccc2P(C)(C)=O)n1`, the Potency entry was “inactive”.
Same read-out and setting: to `O=C(/C=C/c1ccc(O)cc1)OC[C@H]1O[C@@H](OC(=O)/C=C/c2ccccc2)[C@H](O)[C@@H](O)[C@@H]1O` belongs “inactive”.
With `COc1c(C)c(OCC=C(C)C)cc2c1C(=O)NC2=O`, the Potency entry was “inactive”.
Same read-out and setting: for `C[C@@H](OC(=O)/C=C/c1ccc(O)cc1)C1=C[C@]2(C=C[C@@H]3C(C(=O)O)=CO[C@@H](O[C@@H]4O[C@H](CO[C@@H]5O[C@H](CO)[C@@H](O)[C@H](O)[C@H]5O)[C@@H](O)[C@H](O)[C@H]4O)[C@@H]32)OC1=O` the value was “inactive”; for `O=C(Nc1cccnn1)N1CCC(=Cc2cccc(Oc3ccc(C(F)(F)F)cn3)c2)CC1`, “inactive”.
Regarding `C[C@]12CC[C@@H]3c4ccc(O[C@@H]5O[C@H](C(=O)O)[C@@H](O)[C@H](O)[C@H]5O)cc4CC[C@H]3[C@@H]1CCC2=O`, the Potency result is “inactive”.
`CC(=O)OC(CSC1CCC(=O)OC(C)CCC(=O)C1)C(=O)O` (centres undefined): the Potency entry is “inactive”.
In the case of `CC1CCC2(C(=O)OC3OC(COC4OC(CO)C(O)C(O)C4O)C(O)C(O)C3O)CCC3(C)C(=CCC4C5(C)CCC(O)C(C)(C(=O)O)C5CCC43C)C2C1(C)O` (centres undefined), the Potency entry is “inactive”.
Still for that read-out and setting: for `O=C1NC(Cc2ccc(O)cc2)C(=O)N2CCCC12` (centres undefined) the value was “inactive”.
The same measure, in the same setting: to `C#Cc1cnc2[nH]c(=O)n(C(CC)CC)c2n1` belongs “inactive”.
For the molecule `C[C@@H]1O[C@@H](O[C@H]2[C@H](OC(=O)C34CCC5(C)C(=CCC6C7(C)CC(O)C(O[C@@H]8O[C@H](C(=O)O)[C@@H](O)[C@H](O)[C@H]8O)C(C)(C(=O)O)C7CCC65C)C3CC(C)(C)CC4O)O[C@H](C)[C@@H](O)[C@@H]2O)[C@H](O)[C@@H](O[C@@H]2OC[C@](O)(CO)[C@H]2O[C@@H]2O[C@H](CO)[C@@H](O)[C@H](O)[C@H]2O)[C@H]1O` (some centres undefined), the activity change, negative = inhibition is 4.07% [at 19.1 µM] (inactive).
`Nc1c(Br)cc(Br)cc1CNC1CCC(O)CC1` (centres undefined): the Potency result is “inactive”.
Regarding `CC1CCC(=O)CC(O)C(O)CC(=O)O1` (centres undefined), the Potency entry is “inactive”.
Still for that read-out and setting: to `CC[C@H]1OC(=O)[C@H](C)[C@@H](O[C@H]2C[C@@](C)(OC)[C@@H](O)[C@H](C)O2)[C@H](C)[C@@H](O[C@@H]2O[C@H](C)C[C@H](N(C)C)[C@H]2O)[C@@](C)(O)C[C@@H](C)[C@@H]2N[C@@H](COCCOC)OC([C@H]2C)[C@]1(C)O` belongs “inactive”; to `CC1(CO)CC[C@]2(C(=O)O[C@@H]3O[C@H](CO)[C@@H](O)[C@H](O)[C@H]3O)CC[C@]3(C)C(=CCC4[C@@]5(C)CC[C@H](O[C@@H]6O[C@H](C(=O)O)[C@@H](O)[C@H](O)[C@H]6O)C(C)(C)C5CC[C@]43C)C2C1` (some centres undefined), “inactive”.
Turning to `OC[C@H]1O[C@@H](n2cnc3c2NC=NC[C@H]3O)C[C@@H]1O`, the Potency result was “inactive”.
For `O=C(c1ccccn1)c1cnn2c(-c3ccncc3)ccnc12`, the Potency result was “inactive”.
On to `COC(=O)C1=CO[C@@H](O[C@@H]2O[C@H](CO)[C@@H](O)[C@H](O)[C@H]2O)[C@@H]2[C@@H](C)[C@@H](O)C[C@H]12`, for which the Potency result was “inactive”.
Turning to `COc1ccc2c(c1)OC[C@]1(O)c3cc4c(cc3O[C@H]21)OCO4`, the Potency result is “inactive”.
On the same count and under the same terms, for `COc1cc(NC(=O)c2ccccn2)ccc1Cl` the value was “inactive”.
In the case of `C[C@@H]1O[C@@H](O[C@H]2[C@H](OC(=O)[C@]34CCC(C)(C)C[C@H]3C3=CCC5[C@@]6(C)C[C@H](O)[C@H](O[C@@H]7O[C@H](CO[C@@H]8OC[C@H](O)[C@H](O)[C@H]8O)[C@@H](O)[C@H](O)[C@H]7O)C(C)(C)C6CC[C@@]5(C)[C@]3(C)C[C@H]4O)OC[C@@H](O)[C@@H]2O)[C@H](O)[C@H](O[C@@H]2OC[C@](O)(CO)[C@H]2O)[C@H]1O[C@@H]1OC[C@H](O)[C@H](O[C@@H]2OC[C@@H](O)[C@H](O)[C@H]2O)[C@H]1O` (some centres undefined), the activity change, negative = inhibition is 12.7% [at 19.1 µM] (inactive).
On to `C/C=C1/[C@H](O[C@@H]2O[C@H](CO)[C@@H](O)[C@H](O)[C@H]2O)OC=C(C(=O)OC)[C@H]1CC(=O)O[C@@H]1O[C@H](CO)[C@@H](O)[C@H](O)[C@H]1O`, for which the Potency result was “inactive”.
With `COc1ccc([C@H]2Cc3cccc(O)c3C(=O)O2)cc1`, the Potency entry is “inactive”.
Same read-out and setting: for `C=C1CC2C3(C)C(O)CC(=O)C(C)(C)C3C(OC(C)=O)C(OC(C)=O)C2(C)C2C(=O)OC(C)(C(=O)OC)C(=O)C12C` (centres undefined) the value was “inactive”; for `CC(=O)OC1C(O)C(C)=C(CCC(C)CC(=O)O)C2(C)CCCC(C)(C)C12` (centres undefined), “inactive”.
The same measure, in the same setting: for `CO[C@@]12CC3[C@@H]([C@@H](O)[C@@H](OC(C)=O)C4[C@](C)(COC(C)=O)CCC[C@]34C)[C@@H](C)C1=CC(=O)O2` (some centres undefined) the value was “inactive”.
Still for that read-out and setting: to `COc1ccc(C(OC2OC(CO)C(O)C(O)C2O)C(C)O)cc1` (centres undefined) belongs “inactive”.
Take `NC(Cc1c[nH]c2ccccc12)C(=O)NC(CCC(=O)O)C(=O)O` (centres undefined): the Potency result was “inactive”.
As to `COc1ccc(C2=CC(=O)OC2Cc2ccc(O)cc2)c(O)c1` (centres undefined), the Potency entry was “inactive”.
The same measure, in the same setting: for `C=C1CCC2C(C)(COC3OC(COC(=O)CC(=O)O)C(O)C(O)C3O)CCCC2(C)C1CCC1=CCOC1=O` (centres undefined) the value was “inactive”.
